Screening results (PubChem BioAssay)
PMK inhibit: S. pneumoniae PMK inhibition; purified PMK, PK/LDH-coupled NADH absorbance 340 nm; inhibition, % at 10 µM; 0.49% of 65,000 active;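 active means top-ranked compounds by inhibition in the single 10 µM screen, taking a fixed number of the strongest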;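 further: 0% = full reaction with DMSO carrier and 100% = background rate without enzyme reaction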
Autofluor 339: intrinsic fluorescence of library compounds, ex339/em460 – biochemical, MLSMR library, data from DPM-DC assay, artefact control, profiling panel | compound autofluorescence, ex339/em460 nm, NADH buffer; active compounds read high; 1 = no-compound wells, NADH background | fluorescence fold increase at 10 µM | 5.5% of 65,000 active | AID 709;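 active means at 10 µM, mean starting fluorescence two-fold or more over control wells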;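 further: signal is the first read of a kinetic run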
Spn DPM-DC inh: S. pneumoniae DPM-DC inhibition | calls only at 10 µM | purified DPM-DC, PK/LDH coupled NADH fluorescence | 0.49% of 65,000 active | AID 556;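 active means the 320 compounds with the highest percent inhibition in the single-dose primary screen, excluding strongly autofluorescent ones, cut at about 32% in these data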;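 further: kinetic rate of NADH fluorescence loss reporting ADP formed by the decarboxylase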
Spn MK inh: inhibitors of Streptococcus pneumoniae mevalonate kinase; inhibition, % at 10 µM; purified MK, PK/LDH-coupled NADH absorbance 340 nm; 0.48% of 65,000 active; AID 555;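 active means ranked among the strongest by inhibition in the single 10 µM screen, a fixed top-ranked set picked for dose follow-up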
A340 absorber: compounds absorbing at 340 nm. AID 708. 65,000 tested, under 10 active. compound absorbance at 340 nm, fold over control. fold change at 10 µM;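 active means at 10 µM dose, initial 340 nm absorbance at least 2 fold that of control wells; inactive means change under 2 fold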;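 further: initial absorbance extrapolated from kinetic A340 decline of NADH oxidation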
NADH enzymes: inhibition of NAD/NADH coupling enzymes, library profiling; coupled PK/LDH NADH assays, four targets; IC50, µM (highest dose often 10 µM), for the others: at the highest dose inhibition; 0.02% of 65,000 active; AID 774;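 active means single-dose screening hits from any of four coupled enzyme assays that gave an IC50 when retested across doses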;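 further: the DPM-DC format reads NADH fluorescence rather than 340 nm absorbance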
An asterisk follows results filed as active; i = inactive; / = not tested or not shown; + = active, no number; [ ] = dose if it differs, or a comment. An excerpt weighted towards active compounds, which were near 6.8% of everything screened.

SMILES	PMK inhibit	Autofluor 339	Spn DPM-DC inh	Spn MK inh	A340 absorber	NADH enzymes
CCC(=NC1CC1)c1c(O)n(-c2ccc(OC)cc2)c(=O)[nH]c1=O	0	1.2	i	0	1.1	0%
O=C(c1ccncc1)C12CN3CN(CN(C3)C1)C2	1	1	i	4	0.98	2%
O=C(C1c2ccccc2C(=O)N2CCc3ccccc3C12)N1CCC2(CC1)OCCO2 (configuration not stated)	12	1.1	i	1	0.98	4%
CCOC(=O)C(C)Oc1cc(C)cc2oc(=O)c3c(c12)CCCC3 (configuration not stated)	0	2.1*	/	7	1	4%
CN(C)[C@@H]1C(=O)C(C(N)=O)=C(O)[C@@]2(O)C(=O)C3=C(O)c4c(O)cccc4[C@@](C)(O)[C@H]3[C@H](O)[C@@H]12	4	2	+[fluoresces]	9	1	125µM*[fluoresces]
CCCC(=O)C1C(=O)NC(=O)NC1=O	9	1	i	8	1	6%
COC(=O)C(C)Oc1cc(C)cc2oc(=O)c3c(c12)CCC3 (configuration not stated)	7	3.8*	/	6	0.99	7%
O=P(/C(=N/O)N1CCOCC1)(N1CCOCC1)N1CCOCC1	6	1.1	i	12	0.98	6%
COc1ccccc1N1CCN(Cc2ccccc2Cl)CC1	0	1.1	i	49*	1.1	16%
Cn1c(O)c(C=NC2C(=O)C3(C)CCC2C3(C)C)c(=O)n(C)c1=O (configuration not stated)	7	1.1	i	7	1	5%
O=C1NC(=O)[C@]2(Cc3ccccc3N3CCN(c4ccccc4)CC32)C(=O)N1Cc1ccccc1 (some centres not stated)	10	1.1	i	5	1	6%
CCCCCCn1c(N)c(C(=O)NCCN2CCOCC2)c2nc3ccccc3nc21	4	3.9*	/	12	0.99	8%
CCCNC(=O)c1c(N)n(CC2CCCO2)c2nc3ccccc3nc12 (configuration not stated)	3	3.9*	/	3	1	3%
CC(C)CCOC(=O)c1c(N)n(CC2CCCO2)c2nc3ccccc3nc12 (configuration not stated)	10	3.9*	/	8	1.1	9%
Nc1c(C(=O)OC2CCCCC2)c2nc3ccccc3nc2n1CC1CCCO1 (configuration not stated)	10	3.6*	/	9	1.1	10%
COc1ccc(OC)c(C2=NOC(C(=O)N3CCC4(CC3)OCCO4)C2)c1 (configuration not stated)	13	1.4	i	3	1	3%
O=C(C1CCN(c2nc3ccc(Br)cc3s2)CC1)N1CCC2(CC1)OCCO2	11	1.1	i	5	1	5%
C=CP(=O)(O)c1ccccc1	0	1.1	i	9	1	4%
CC(C)CCn1c(N)c(C(=O)OCC2CCCO2)c2nc3ccccc3nc21 (configuration not stated)	1	4*	/	2	1.1	2%
O=C(c1cc2c(s1)-c1ccccc1OC2)N1CCC2(CC1)OCCO2	6	5.1*	/	0	1.1	3%
COc1ccc(CN2CCN(C(=O)Cc3ccccc3)CC2)c(OC)c1	0	1	i	52*	1	7%
COC(=O)C(C)Oc1cc(C)cc2oc(=O)c3c(c12)CCCC3 (configuration not stated)	8	3.7*	/	6	1	7%
O=c1[nH]c(=O)n(C2CCCCCC2)c(O)c1C=NCC1CCCO1 (configuration not stated)	0	1.2	i	0	1.1	0%
Fc1ccc2c(c1)nnn2C1CCN(Cc2nnnn2C2CCCCC2)CC1	8	1.1	i	6	1	5%
CCOc1ccc(-c2cc(C(=O)N3CCC4(CC3)OCCO4)c3ccccc3n2)cc1	9	5.2*	/	0	1.1	5%
SMILES	PMK inhibit	Autofluor 339	Spn DPM-DC inh	Spn MK inh	A340 absorber	NADH enzymes
COc1ccccc1N1CCN(Cc2ccccc2F)CC1	0	1	i	51*	1.1	17%
CC(=O)Nc1ccccc1OP1(=O)COc2ccccc2OC1	13	1.1	i	9	1	7%
O=C(c1cccc(N2CCCC2=O)c1)N1CCC2(CC1)OCCO2	14	1.1	i	0	1	5%
CCCCCn1c(N)c(C(=O)NCCN2CCOCC2)c2nc3ccccc3nc21	7	2.1*	/	4	1.1	6%
CCCCn1c(NC(=O)c2ccco2)c(C(=O)OCC)c2nc3ccccc3nc21	10	3.8*	/	4	1.1	7%
CN1CCN(C(=O)Cc2nc3ccccc3[nH]2)CC1	5	1.1	i	11	0.99	5%
O=C(Cn1ncc2ccsc2c1=O)N1CCC2(CC1)OCCO2	0	1.1	i	3	1	1%
CC(C)OCCCNC(=O)c1c(N)n(CC2CCCO2)c2nc3ccccc3nc12 (configuration not stated)	0	3*	/	0	1	1%
CCCCn1c(=O)c(C(=O)Nc2nc3ccccc3[nH]2)c(O)c2ccccc21	9	1.7	i	14	1.1	10%
O=C(Cn1c(=O)c(C(F)(F)F)nc2ccccc21)N1CCC2(CC1)OCCO2	15	2*	i	0	1.1	12%
O=c1[nH]c(=O)n(Cc2ccco2)c(O)c1C=NCc1ccc2c(c1)OCO2	10	1.1	i	1	1	4%
CCCn1nc2ccccc2c1P(=O)(N1CCOCC1)N1CCOCC1	14	1.1	i	2	0.98	5%
CCCCn1c(N)c(C(=O)OCC2CCCO2)c2nc3ccccc3nc21 (configuration not stated)	13	3.9*	/	0	1.1	7%
CC(C)Cc1[nH]c(=O)c(C#N)c2c1CCC2	4	2.3*	/	6	1.1	5%
COC(=O)c1cc(COc2cc(C)cc3oc(=O)c4c(c23)CCC4)c(C)o1	0	1.7	i	7	1	4%
CCn1nc(-c2cccs2)nc2c(=O)n(C)c(=O)nc1-2	11	0.06	+	63*	0.5	8.4µM*
Cc1cc(OCC(=O)OC(C)C)c2c3c(c(=O)oc2c1)CCCC3	0	1.6	i	0	1	1%
CC(C)OC(=O)c1c(N)n(CC2CCCO2)c2nc3ccccc3nc12 (configuration not stated)	15	3*	/	9	1	5%
CCOC(=O)C1=C(N)Oc2cc(C)oc(=O)c2C12C(=O)N1c3c(cc(OC)cc32)C(C)=CC1(C)C (configuration not stated)	0	1.1	i	10	1.1	3%
CCCC1=C(C(=O)OCC)C2(C(=O)Nc3ccc(C)cc32)C(C#N)=C(N)O1 (configuration not stated)	9	1.1	i	11	1	7%
